Experimental data from PubChem BioAssay AID1159580 (chemical genetic matrix, 2015).
“And” between values parts separate entries of the source, which are not always exact repeats. Equal entries are not always repeated. The campaign covered roughly 5,500 compounds. About 2,000 (36%) were called active. Not shown: some 18% with an inconclusive outcome. No stated cut-off is given here; in the data, active means normalized growth mostly below about 0.91 (no sharp cut-off); inconclusive means no clear call, values can overlap the other calls; inactive means mostly above about 0.92. This is one part of the list.

Experiment: chemical genetic growth profiling, strain panel (AID 1159580);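 further: tested at 20 µM; growth read once vehicle control cultures reached saturation at 30 °C; 1 = growth at the plate median or of vehicle wells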
Conditions: S. cerevisiae deletion strains, growth OD

Measured: normalized growth

CC(=O)O[C@@H]1CC2C(C)(C)C(=O)CC[C@]2(C)C2CC[C@@]3(C)[C@H](c4ccoc4)OC(=O)C4OC43[C@@]21C (some centres not stated)
active: locus YGL253W, strain hxk2, stronger effect = lower value 0.874
inactive: locus YAL013W, strain DEP1, stronger effect = lower value 1.01 | locus YAL021C, strain ccr4, stronger effect = lower value 1.01 | locus YAL026C, strain drs2, stronger effect = lower value 0.982 | locus YAL030W, strain snc1, stronger effect = lower value 0.987 | locus YBL061C, strain skt5, stronger effect = lower value 0.98 | locus YBR009C, strain hhf1, stronger effect = lower value 0.985 | locus YBR021W, strain FUR4, stronger effect = lower value 0.953 | locus YBR023C, strain chs3, stronger effect = lower value 0.992 | locus YBR171W, strain sec66, stronger effect = lower value 0.952 | locus YBR229C, strain ROT2, stronger effect = lower value 1 | locus YBR231C, strain swc5, stronger effect = lower value 1.01 | locus YBR279W, strain paf1, stronger effect = lower value 0.991 | locus YCL011C, strain gbp2, stronger effect = lower value 0.977 | locus YCL016C, strain dcc1, stronger effect = lower value 1.03 | locus YCL029C, strain bik1, stronger effect = lower value 1.02 | locus YCL069W, strain vba3, stronger effect = lower value 0.96 | locus YCR088W, strain abp1, stronger effect = lower value 0.973 | locus YDL005C, strain med2, stronger effect = lower value 0.968 | locus YDL035C, strain GPR1, stronger effect = lower value 0.985 | locus YDL040C, strain nat1, stronger effect = lower value 0.976 | locus YDL074C, strain BRE1, stronger effect = lower value 0.985 | locus YDL101C, strain DUN1, stronger effect = lower value 1.01 | locus YDL134C, strain PPH21, stronger effect = lower value 0.992 | locus YDL185W, strain tfp1, stronger effect = lower value 1.01 | locus YDL192W, strain arf1, stronger effect = lower value 1.01 | locus YDR001C, strain nth1, stronger effect = lower value 0.981 | locus YDR069C, strain doa4, stronger effect = lower value 0.943 | locus YDR101C, strain arx1, stronger effect = lower value 0.994 | locus YDR137W, strain rgp1, stronger effect = lower value 0.968 | locus YDR159W, strain sac3, stronger effect = lower value 0.917 | locus YDR162C, strain NBP2, stronger effect = lower value 0.981 | locus YDR195W, strain ref2 0.972 | locus YDR297W, strain sur2, stronger effect = lower value 0.98 | locus YDR318W, strain mcm21, stronger effect = lower value 1 | locus YDR334W, strain swr1, stronger effect = lower value 0.98 | locus YDR335W, strain msn5, stronger effect = lower value 0.981 | locus YDR388W, stronger effect = lower value 1.01 | locus YDR392W, strain spt3, stronger effect = lower value 0.897 | locus YDR502C, strain sam2, stronger effect = lower value 1.02 | locus YEL003W, strain gim4, stronger effect = lower value 0.965 | locus YEL037C, strain rad23, stronger effect = lower value 0.978 | locus YEL061C, strain CIN8 (second series), stronger effect = lower value 0.961 | locus YEL061C, strain CIN8, stronger effect = lower value 1 | locus YER015W, strain faa2, stronger effect = lower value 1 | locus YER016W, strain bim1, stronger effect = lower value 0.972 | locus YER110C, stronger effect = lower value 1.02 | locus YER111C, strain swi4, stronger effect = lower value 0.961 | locus YER155C, strain BEM2 (second series), stronger effect = lower value 1.01 | locus YER155C, strain BEM2, stronger effect = lower value 0.978 | locus YER167W, strain BCK2, stronger effect = lower value 0.993 | locus YFR010W, strain ubp6, stronger effect = lower value 0.958 | locus YGL078C, strain dbp3, stronger effect = lower value 1.01 | locus YGL086W, strain mad1, stronger effect = lower value 1.01 | locus YGL167C, strain pmr1, stronger effect = lower value 0.989 | locus YGL173C, strain kem1, stronger effect = lower value 0.957 | locus YGL227W, strain vid30, stronger effect = lower value 0.975 | locus YGL240W, strain doc1, stronger effect = lower value 0.979 | locus YGL248W, strain PDE1, stronger effect = lower value 0.998 | locus YGR135W, strain pre9, stronger effect = lower value 1.03 | locus YGR252W, strain gcn5, stronger effect = lower value 0.959 | locus YHR013C, strain ard1, stronger effect = lower value 0.979 | locus YHR027C, strain rpn1, stronger effect = lower value 0.987 | locus YHR030C, strain SLT2, stronger effect = lower value 1.01 and 0.997 | locus YHR079C, strain IRE1 (second series), stronger effect = lower value 1.02 | locus YHR079C, strain IRE1, stronger effect = lower value 0.987 | locus YHR094C, strain hxt1, stronger effect = lower value 1.02 | locus YHR129C, strain ARP1, stronger effect = lower value 0.999 | locus YHR142W, strain chs7, stronger effect = lower value 0.96 | locus YHR200W, strain rpn10, stronger effect = lower value 1 | locus YIL066C, strain RNR3, stronger effect = lower value 0.982 | locus YIL073C, strain SPO22, stronger effect = lower value 1.01 | locus YIL125W, strain kgd1, stronger effect = lower value 0.998 | locus YIR030C, strain dcg1, stronger effect = lower value 1.01 | locus YJL092W, strain hpr5, stronger effect = lower value 0.973 | locus YJL095W, strain BCK1 (second series), stronger effect = lower value 0.993 | locus YJL095W, strain BCK1, stronger effect = lower value 0.994 and 0.967 | locus YJL115W, strain asf1, stronger effect = lower value 0.99 | locus YJL129C, strain trk1, stronger effect = lower value 0.928 | locus YJL134W, strain LCB3, stronger effect = lower value 0.999 | locus YJL154C, strain vps35, stronger effect = lower value 0.984 | locus YJL164C, strain tpk1, stronger effect = lower value 1.01 | locus YJL166W, strain qcr8, stronger effect = lower value 0.977 | locus YJL168C, strain set2, stronger effect = lower value 1.02 | locus YJL187C, strain SWE1 (second series), stronger effect = lower value 1.01 | locus YJR066W, strain TOR1, stronger effect = lower value 0.95 | locus YJR075W, strain HOC1, stronger effect = lower value 0.992 | locus YKL009W, strain mrt4, stronger effect = lower value 0.98 | locus YKL068W, stronger effect = lower value 1 | locus YKL085W, strain MDH1 (second series), stronger effect = lower value 1.01 | locus YKL085W, strain MDH1, stronger effect = lower value 1.01 | locus YKL160W, strain elf1, stronger effect = lower value 1.03 | locus YKL190W, strain CNB1, stronger effect = lower value 1 | locus YKR001C, strain vps1, stronger effect = lower value 0.987 | locus YKR026C, strain gcn3, stronger effect = lower value 0.966 | locus YKR091W, strain srl3, stronger effect = lower value 0.996 | locus YLL001W, strain dnm1, stronger effect = lower value 0.959 | locus YLL026W, stronger effect = lower value 0.989 | locus YLL041C, strain sdh2, stronger effect = lower value 1 | locus YLR027C, strain aat2, stronger effect = lower value 1 | locus YLR039C, strain RIC1, stronger effect = lower value 1.03 | locus YLR058C, strain SHM2, stronger effect = lower value 1 | locus YLR102C, strain apc9, stronger effect = lower value 1.01 | locus YLR113W, strain HOG1, stronger effect = lower value 1.02 | locus YLR221C, strain rsa3, stronger effect = lower value 0.946 | locus YLR258W, strain gsy2, stronger effect = lower value 0.988 | locus YLR262C, strain YPT6 (second series), stronger effect = lower value 0.97 | locus YLR262C, strain YPT6, stronger effect = lower value 1.01 | locus YLR268W, strain sec22, stronger effect = lower value 0.994 | locus YLR320W, strain mms22, stronger effect = lower value 0.969 | locus YLR342W, strain FKS1 (second series), stronger effect = lower value 1 | locus YLR342W, strain FKS1, stronger effect = lower value 0.977 | locus YLR357W, strain rsc2, stronger effect = lower value 1.02 | locus YLR370C, strain arc18, stronger effect = lower value 0.957 | locus YLR371W, strain rom2, stronger effect = lower value 1 | locus YLR384C, strain iki3, stronger effect = lower value 0.976 | locus YLR418C, strain cdc73, stronger effect = lower value 0.979 | locus YML016C, strain PPZ1, stronger effect = lower value 0.994 | locus YML032C, strain rad52, stronger effect = lower value 0.995 | locus YML120C, strain ndi1, stronger effect = lower value 1.01 | locus YML124C, strain tub3, stronger effect = lower value 1 | locus YMR058W, strain fet3, stronger effect = lower value 0.991 | locus YMR078C, strain ctf18, stronger effect = lower value 1.01 | locus YMR125W, strain sto1, stronger effect = lower value 0.978 | locus YMR129W, stronger effect = lower value 0.985 | locus YMR205C, strain PFK2, stronger effect = lower value 1 | locus YMR223W, strain ubp8, stronger effect = lower value 1.01 | locus YMR231W, strain pep5, stronger effect = lower value 0.966 | locus YMR307W, strain GAS1, stronger effect = lower value 0.937 | locus YNL067W, strain RPL9B, stronger effect = lower value 1.01 | locus YNL071W, strain lat1, stronger effect = lower value 0.989 | locus YNL153C, strain GIM3, stronger effect = lower value 1.01 | locus YNL183C, strain NPR1, stronger effect = lower value 0.982 | locus YNL209W, strain ssb2, stronger effect = lower value 0.997 | locus YNL233W, strain BNI4, stronger effect = lower value 0.997 | locus YNL248C, strain rpa49, stronger effect = lower value 0.942 | locus YNL250W, strain rad50, stronger effect = lower value 1.01 | locus YNL271C, strain bni1, stronger effect = lower value 1.01 | locus YNL298W, strain CLA4, stronger effect = lower value 1.01 | locus YNL307C, strain MCK1, stronger effect = lower value 1.02 | locus YNL322C, strain KRE1 (second series), stronger effect = lower value 0.985 | locus YNR049C, strain mso1, stronger effect = lower value 0.98 | locus YNR052C, strain pop2, stronger effect = lower value 1.01 | locus YOL012C, strain htz1 0.799 | locus YOL147C, strain pex11, stronger effect = lower value 1.01 | locus YOR001W, strain rrp6, stronger effect = lower value 0.925 | locus YOR061W, strain CKA2, stronger effect = lower value 0.985 | locus YOR069W, strain VPS5, stronger effect = lower value 1.01 | locus YOR070C, strain gyp1, stronger effect = lower value 0.989 | locus YOR080W, strain dia2, stronger effect = lower value 0.976 | locus YOR083W, strain WHI5, stronger effect = lower value 1.03 | locus YOR106W, strain vam3, stronger effect = lower value 1 | locus YOR136W, strain idh2, stronger effect = lower value 1.02 | locus YOR144C, strain elg1, stronger effect = lower value 1 | locus YOR184W, strain ser1, stronger effect = lower value 0.989 | locus YOR231W, strain MKK1, stronger effect = lower value 1.01 | locus YOR265W, strain rbl2, stronger effect = lower value 0.979 | locus YOR270C, strain vph1, stronger effect = lower value 0.835 | locus YOR290C, strain snf2, stronger effect = lower value 1.01 | locus YOR316C, strain cot1, stronger effect = lower value 1.02 | locus YPL051W, strain arl3, stronger effect = lower value 0.964 | locus YPL055C, strain LGE1, stronger effect = lower value 0.963 | locus YPL078C, strain atp4, stronger effect = lower value 1.03 | locus YPL106C, strain sse1, stronger effect = lower value 1.01 | locus YPL240C, strain hsp82, stronger effect = lower value 0.978 | locus YPL241C, strain CIN2, stronger effect = lower value 0.999 | locus YPL256C, strain CLN2, stronger effect = lower value 1.01 | locus YPR119W, strain clb2, stronger effect = lower value 1.01 | locus YPR141C, strain kar3, stronger effect = lower value 1.01 | locus YPR163C, strain tif3, stronger effect = lower value 1.01 | locus YPR167C, strain met16, stronger effect = lower value 1.01 | strain wtn01, stronger effect = lower value 0.977
